Inconclusive results are not listed. Calls of active or inactive are those of the source. Unless noted, the call rests on the fitted dose curve; in most records, active means well fitted curve in the direction sought with a large enough effect; inconclusive means small, poorly fitted or top-dose-only effect, or another doubt; inactive means no such curve, though single readings can be large; an effect the other way counts as inactive or inconclusive.
Assays:
[1] = molecular target: Alpha-galactosidase A (Homo sapiens) (UniProt P06280); experiment: Counterscreen for Glucocerebrosidase Inhibitors: qHTS Assay for Human alpha-Galactosidase at pH 4.5 (AID 992)
In short: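 Human enzyme (2 nM) with 80 uM 4-methylumbelliferyl alpha-D-galactopyranoside in 50 mM citric acid, 0.005% Tween-20, pH 4.5, 20 min at room temperature. Compounds 0.7 nM–77 uM; fluorescence Ex 365/Em 440 after pH 10 stop; AC50 from Hill fits.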

[2] = molecular target: alpha-glucosidase (Oryza sativa, rice) (UniProt Q653V4); experiment: Counterscreen for Glucocerebrosidase Inhibitors: qHTS Assay for Rice alpha-Glucosidase at pH 5.0 (AID 997)
In short: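 Rice alpha-glucosidase (4 nM final) with 400 uM 4-methylumbelliferyl-alpha-D-glucopyranoside in citrate buffer pH 5.0, 20 min at room temperature, stopped at pH 10; fluorescence 365/440 nm, compounds 0.7 nM–77 uM, AC50 from Hill fits.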

[3] = Validation of Assay for Modulators of Lamin A Splicing (AID 1459; active means well fitted curve in the direction sought with a large enough effect in the signal ratio; the % refers to the signal ratio;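 further: cells exposed to compound for two days before reading; ratio rise marks activators and ratio drop marks inhibitors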)
In short: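 S3 HeLa cells stably expressing a lamin A-EGFP splicing minigene and DsRed2 were seeded at 600 cells/well in Opti-MEM with 2% FBS, pin-dosed, and incubated 48 hrs at 37 °C, 5% CO2. Laser-scanning cytometry (488 nm) gave GFP/RFP total intensity ratio.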

[4] = molecular target: DNA repair nuclease/redox regulator APEX1 (Homo sapiens) (UniProt P27695); experiment: qHTS Validation Assay for Inhibitors of the Human Apurinic/apyrimidinic Endonuclease 1 (APE1) (AID 1705; further: potency means the concentration at half of the fitted maximal effect)
In short: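 Human APE1 was preincubated with compound for 15 min at room temperature, then 50 nM (final) THF-abasic double-stranded DNA substrate bearing 5'-TAMRA and 3'-BHQ-2 was added. Incision-driven fluorescence rise (ex 525/em 598 nm) was read kinetically.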

[5] = Counterscreen for APE1 Inhibitors: Fluorescent Dye Displacement Validation Assay (AID 1707)
In short: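 Thiazole Orange (250 nM) bound to 50 nM TAMRA-labelled dsDNA with tetrahydrofuran abasic site; displacement by DNA-binding compounds lowers fluorescence. Buffer 50 mM Tris-HCl pH 7.5, 50 mM NaCl, 2 mM MgCl2, 0.01% Tween-20; endpoint read at 480/540 nm.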

[6] = molecular target: Endonuclease 4 (Escherichia coli (strain K12)) (UniProt P0A6C1); experiment: Counterscreen for APE1 Inhibitors: qHTS Validation Assay for Inhibitors of Endonuclease IV (AID 1708)
In short: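 2 nM enzyme was preincubated with compounds for 15 min at room temperature in 50 mM Tris-HCl pH 7.5, 50 mM NaCl, 2 mM MgCl2, 1 mM DTT, 0.01% Tween-20. 50 nM THF-abasic TAMRA/BHQ-2 duplex substrate started the reaction.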

[7] = qHTS for differential inhibitors of proliferation of Plasmodium falciparum line 7G8 (AID 1815);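 further: parasite growth measured after three days of incubation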; further: potency means the concentration at half of the fitted maximal effect
[8] = qHTS for differential inhibitors of proliferation of Plasmodium falciparum line GB4 (AID 1816); conditions: Potency: Plasmodium falciparum GB4 proliferation inhibition;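 further: parasite growth measured after 72 h incubation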; further: potency means the concentration at half of the fitted maximal effect
[9] = qHTS for differential inhibitors of proliferation of Plasmodium falciparum line 3D7 (AID 1876); further: potency means the concentration at half of the fitted maximal effect
[10] = Cell Viability - LYMP2-012 (AID 982);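 further: cellular ATP by luciferase luminescence where a drop means cytotoxicity; cells exposed to compound for one day before reading; nearly all actives have a fitted effect of over 55% in size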
[11] = Cell Viability - LYMP2-014 (AID 983); further: series mostly up to about 92 µM; nearly all actives have a fitted effect of over 50% in size
In short: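 Human lymphoblastoid cells (2500/well) were pre-incubated 5 hr at 37 C, then exposed to compounds in complete medium for 24 hr at 37 C. Intracellular ATP was read by CellTiter-Glo luminescence after 30 min at room temperature; AC50 from Hill fits.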

[12] = Cell Viability - LYMP2-016 (AID 984); further: nearly all actives have a fitted effect of over 55% in size
In short: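 Human lymphoblastoid cells (LYMP2-016), 2500/well in complete medium, preincubated 5 hr at 37 C, then compound-treated 24 hr at 37 C. Intracellular ATP read by CellTiter-Glo luminescence after 30 min at room temperature; AC50 from Hill-equation concentration-response fits.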

[13] = Cell Viability - LYMP2-018 (AID 985);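 further: compound exposure lasted 24 hr at 37 °C; nearly all actives have a fitted effect of over 50% in size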
In short: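 Human lymphoblastoid cells (2500/well) were pre-incubated 5 hr at 37 C, then exposed to compounds for 24 hr at 37 C in complete medium. Viability was read as intracellular ATP by CellTiter-Glo luminescence; AC50 values came from Hill-equation fits.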

[14] = Cell Viability - LYMP2-020 (AID 986); further: series mostly up to about 92 µM; nearly all actives have a fitted effect of over 55% in size
In short: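 Human lymphoblastoid cells, 2500/well, were pre-incubated 5 hr at 37 C, then exposed to compounds for 24 hr at 37 C in complete medium. Intracellular ATP was read by CellTiter-Glo luminescence, and AC50 was derived by Hill fitting of concentration-response data.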

[15] = Cell Viability - LYMP2-022 (AID 987); further: nearly all actives have a fitted effect of over 55% in size
In short: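 Human lymphoblastoid cells, 2500/well, preincubated 5 hr at 37 C, then exposed to compounds over a concentration range for 24 hr at 37 C in complete medium. Viability read as intracellular ATP by CellTiter-Glo luminescence after 30 min at room temperature; AC50 from Hill fits.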

[16] = Cell Viability - LYMP2-024 (AID 988); further: nearly all actives have a fitted effect of over 60% in size
In short: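 Human lymphoblastoid cells (2500/well) in complete medium were preincubated 5 hr at 37 C, then exposed to compounds for 24 hr at 37 C. Intracellular ATP was read by CellTiter-Glo luminescence; AC50 from Hill-equation fits of concentration-response data.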

[17] = Cell Viability - LYMP2-026 (AID 989); further: nearly all actives have a fitted effect of over 50% in size
In short: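 Human lymphoblastoid cells (2500/well) in complete medium were preincubated 5 hr at 37 C, then exposed to compounds for 24 hr at 37 C. Cellular ATP was read by CellTiter-Glo luminescence; AC50 from Hill-equation fits of concentration-response data.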

[18] = Cell Viability - LYMP1-002 - Assay at 24 hr (AID 993)
In short: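 Human lymphoblastoid LYMP1-002 cells, 2500/well in complete medium, were treated with compounds for 24 h at 37 C; intracellular ATP was read by CellTiter-Glo luminescence. AC50 values came from Hill-equation fits of qHTS concentration-response data.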

[19] = Cell Viability - LYMP1-002 - Assay at 40 hr (AID 994); further: nearly all actives have a fitted effect of over 60% in size
In short: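 Human lymphoblastoid cells, 2500/well in complete medium, were preincubated 5 hr at 37 C, then exposed to compounds for 40 hr at 37 C. Intracellular ATP was read by CellTiter-Glo luminescence after 30 min at room temperature; AC50 from Hill-equation fits.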

Measured: Potency

DNA repair nuclease/redox regulator APEX1 (Homo sapiens), sequence (P27695 whole entry, looked up): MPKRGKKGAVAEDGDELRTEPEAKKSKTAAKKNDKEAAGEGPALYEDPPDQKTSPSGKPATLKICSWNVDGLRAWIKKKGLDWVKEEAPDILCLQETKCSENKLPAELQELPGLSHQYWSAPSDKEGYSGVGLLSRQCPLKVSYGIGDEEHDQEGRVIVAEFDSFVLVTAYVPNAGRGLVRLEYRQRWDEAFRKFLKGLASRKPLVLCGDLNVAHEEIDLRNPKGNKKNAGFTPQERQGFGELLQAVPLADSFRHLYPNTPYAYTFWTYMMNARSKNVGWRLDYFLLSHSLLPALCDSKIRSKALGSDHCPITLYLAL
Alpha-galactosidase A (Homo sapiens), sequence (P06280 whole entry, looked up): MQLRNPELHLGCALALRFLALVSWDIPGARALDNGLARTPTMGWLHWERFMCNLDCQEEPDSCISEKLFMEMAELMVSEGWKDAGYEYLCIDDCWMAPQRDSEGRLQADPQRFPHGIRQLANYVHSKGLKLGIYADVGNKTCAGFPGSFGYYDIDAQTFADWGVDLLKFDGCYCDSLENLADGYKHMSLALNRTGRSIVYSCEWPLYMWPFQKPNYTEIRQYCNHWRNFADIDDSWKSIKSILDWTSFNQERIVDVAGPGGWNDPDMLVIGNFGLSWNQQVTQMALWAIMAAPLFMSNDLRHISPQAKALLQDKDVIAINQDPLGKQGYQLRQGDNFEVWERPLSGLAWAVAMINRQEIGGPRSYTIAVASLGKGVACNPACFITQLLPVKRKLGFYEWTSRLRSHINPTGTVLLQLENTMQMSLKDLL

C=CCn1c(=O)c2c(nc(-c3ccc(S(=O)(=O)O)cc3)n2C)n(C)c1=O
inactive: [1] | [2] | [3] | [4] | [5] | [6] | [7] | [8] | [9]

O=C(O)c1cc(=O)cc(C(=O)O)[nH]1
inactive: [1] | [3] | [4] | [5] | [6] | [7] | [8] | [9]

CO/N=C(\C(=O)N[C@@H]1C(=O)N2C(C(=O)O)=C(CSc3nc(=O)c(O)nn3C)CSC12)c1csc(N)n1 (some centres not stated)
inactive: [3] | [5] | [7] | [8] | [9]
active: [4] 2.24 µM

Nc1ccc(N2C(=O)c3ccccc3C2=O)c(Cl)c1
inactive: [1] | [2] | [3] | [4] | [5] | [6] | [7] | [8] | [9]

N#C/C(=C\c1ccc(O)c(O)c1)C(=O)NCCc1ccccc1
active: [7] 8.91 µM | [8] 10 µM | [9] 11.2 µM
inactive: [1] | [3] | [4] | [5] | [6]

CCCCCC[C@@H]([C@@H](C)O)n1cnc2c(N)ncnc21
inactive: [3] | [4] | [5] | [7] | [8]

C#CCn1c(=O)c2c(ncn2C)n(C)c1=O
inactive: [1] | [3] | [4] | [5] | [6] | [7] | [8] | [9]

C=CC[C@H](N)C(=O)O
inactive: [1] | [2] | [3] | [4] | [5] | [6] | [7] | [8] | [9]

Cc1cccc(C)c1OCC(N)C(C)C (configuration not stated)
inactive: [3] | [4] | [5] | [6] | [9]
active: [7] 11.2 µM

N#CC(C#N)=C(N)/C(C#N)=C/c1ccc(O)cc1
inactive: [1] | [3] | [4] | [5] | [6]

C=CC1(C)CC(=O)C2(O)C(C)(O1)C(OC(C)=O)C(O)C1C(C)(C)CCC(O)C12C (configuration not stated)
inactive: [3] | [4] | [5] | [6] | [8] | [9]

NC(=O)c1ccccc1
inactive: [10] | [11] | [12] | [13] | [14] | [15] | [16] | [17] | [1] | [18] | [19] | [3] | [4] | [5] | [6] | [7] | [8] | [9]
